# Measured values as given in publication PMC4336329 (PLoS ONE, 2015).
# The whole screen tested about 310,000 compounds, of which about 2,200 (0.71%) showed an effect of 50% or more. The effect is printed as a negative number. Shown is part of a subset that was picked to be rich in strong results.
# Biological target: human ether-à-go-go-related gene (hERG) potassium channel (human, UniProt Q12809)
# Assay: primary screen, population patch clamp on CHO cells stably expressing hERG; higher = less effect of the substance
# human ether-à-go-go-related gene (hERG) potassium channel, sequence (Q12809 whole entry, looked up): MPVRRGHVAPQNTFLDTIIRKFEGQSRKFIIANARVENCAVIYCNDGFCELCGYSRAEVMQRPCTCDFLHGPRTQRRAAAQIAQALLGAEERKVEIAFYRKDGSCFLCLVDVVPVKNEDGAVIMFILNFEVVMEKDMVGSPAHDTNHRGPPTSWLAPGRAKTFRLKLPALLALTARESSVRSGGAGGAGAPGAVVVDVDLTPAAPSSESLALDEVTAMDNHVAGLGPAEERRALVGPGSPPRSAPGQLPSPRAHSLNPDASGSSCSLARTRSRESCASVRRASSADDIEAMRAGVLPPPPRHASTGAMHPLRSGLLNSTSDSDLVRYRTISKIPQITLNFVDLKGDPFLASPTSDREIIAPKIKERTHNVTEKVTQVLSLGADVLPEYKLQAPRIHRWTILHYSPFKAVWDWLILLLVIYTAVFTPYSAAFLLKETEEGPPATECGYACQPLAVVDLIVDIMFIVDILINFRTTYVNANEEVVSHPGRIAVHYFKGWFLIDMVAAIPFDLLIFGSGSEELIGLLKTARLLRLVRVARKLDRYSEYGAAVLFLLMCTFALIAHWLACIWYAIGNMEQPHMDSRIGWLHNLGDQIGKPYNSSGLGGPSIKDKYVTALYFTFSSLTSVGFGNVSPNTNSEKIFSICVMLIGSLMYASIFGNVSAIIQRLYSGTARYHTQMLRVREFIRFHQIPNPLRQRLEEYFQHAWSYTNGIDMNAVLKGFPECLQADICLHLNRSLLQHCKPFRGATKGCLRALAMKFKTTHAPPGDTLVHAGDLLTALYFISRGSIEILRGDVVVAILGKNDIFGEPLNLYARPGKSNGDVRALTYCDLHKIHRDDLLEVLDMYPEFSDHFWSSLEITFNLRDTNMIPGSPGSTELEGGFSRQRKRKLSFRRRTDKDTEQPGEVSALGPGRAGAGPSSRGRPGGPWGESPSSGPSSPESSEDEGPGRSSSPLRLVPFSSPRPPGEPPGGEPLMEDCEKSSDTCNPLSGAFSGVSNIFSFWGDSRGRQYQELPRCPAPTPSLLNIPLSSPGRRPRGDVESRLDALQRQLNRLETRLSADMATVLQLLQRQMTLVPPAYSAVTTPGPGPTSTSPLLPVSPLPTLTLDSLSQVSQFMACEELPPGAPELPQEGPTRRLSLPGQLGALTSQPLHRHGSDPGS
row,Compound,"hERG current change (%, negative = inhibition) at 1uM"
1,CCCn1c(=N)c(C#N)cc2c(=O)n3cccc(C)c3nc21,-20.2%
2,O=C(O)C(=O)O.O=[N+]([O-])c1cccc(OCCCN2CCC(Cc3ccccc3)CC2)c1,-82.9%
3,CCN(CC)CCCNC(=O)C1CCC(CNS(=O)(=O)c2c(C)cc(C)cc2C)CC1 (stereo not shown),12.6%
4,CC1(c2ccc([N+](=O)[O-])cc2)NC(=O)N(CC(=O)Nc2ccc(N3CCCCC3)cc2)C1=O (stereo not shown),14.8%
5,COCC(=O)Nc1c(C(=O)N2CCCC2)oc2ccccc12,8.9%
6,CCN(CC)CCSc1nc2ccccc2n1Cc1ccccc1.Cl,-79%
7,CC(C)Oc1ccc(S(=O)(=O)N2CCOCC2)cc1NC(=O)C1=COCCO1,11%
8,COc1ccc(N2CCN(C(=O)CCCSc3nc4ccccc4[nH]3)CC2)cc1,-29.6%
9,CCN(CC(=O)NCc1ccc(F)cc1)Cc1nc2cc(Cl)ccc2c(=O)[nH]1,-52.5%
10,Clc1ccccc1OCCN1CCC(Cc2ccccc2)CC1.O=C(O)C(=O)O,10.6%
11,COc1ccc(S(=O)(=O)n2nc(OC(=O)C3CCCCC3)cc2N)cc1,9.89%
12,Cc1ccc(Nc2nc(NCCCN3CCOCC3)nc(N)c2[N+](=O)[O-])cc1C,4.15%
13,C=CCn1c(SCCN2CCCC2)nc2c([nH]c3ccccc32)c1=O,-63.9%
14,Cc1ccc2c(c1)N(C(=O)CCC(=O)NCCCN1CCC(Cc3ccccc3)CC1)CCO2,-78.7%
15,CCCc1cc(C(=O)NCCc2ccccc2)no1,-4.85%
16,CN1CCN(NC(=S)NC2CCCCC2)CC1,3.73%
17,COc1ccc(CN2CCN(Cc3ccccc3)CC2)c(OC)c1,-43.8%
18,COc1ccccc1Nc1nc(N)nc(CN2CCN(c3ccccc3)CC2)n1,-3.16%
19,O=C(NC1CCCCC1)C(c1ccncc1)N(C(=O)Cn1nnc(-c2cccs2)n1)C1CCCC1 (stereo not shown),-4.68%
20,Fc1ccc2[nH]c3c(NCc4ccccc4)ncnc3c2c1,15.4%
21,O=C(O)CN1C(=O)/C(=C/c2ccsc2)SC1=S,12%
22,O=C(c1ccccc1)N1CCN(c2ccccc2F)CC1,9.77%
23,O=C(CSC1=NS(=O)(=O)c2cc(F)ccc2N1)Nc1cccc(F)c1,2.39%
24,CCOC(=O)N1CCC(N2CCCC(C(=O)c3cc(C)c(OC)c(C)c3)C2)CC1 (stereo not shown),-28.1%
25,Cc1cc(C)c2cc(C(=O)N3CCC(N4CCCCC4)CC3)[nH]c2c1,-58.8%
26,COc1ccc(CCn2c(=N)c(C(=O)NCCN3CCOCC3)cc3c(=O)n4cccc(C)c4nc32)cc1OC,-44.4%
27,Cc1ccc(NC(=O)c2cc(NC(=O)C3CC=CCC3C(=O)O)ccc2N2CCOCC2)cc1Cl (stereo not shown),5.76%
28,CC(C)N(C(=O)/C=C/c1cccc([N+](=O)[O-])c1)C(C)C,7.97%
